Laboratory results reported in PubChem BioAssay.
Several values for one entry are separate records, joined by “and”; a condition that tells them apart may be missing. Equal values may be shown once. Activity calls are given as the source filed them. No rule for the calls is given here.

Legend:
[1] = system: Botulinum neurotoxin type F light chain protease (Clostridium botulinum); experiment: Clostridium botulinum type F light chain protease inhibitors, microsphere substrate cleavage, validation (AID 588459); conditions: multiplex microsphere protease substrate cleavage assay, flow cytometry; at 10 µM; hits give high values
[2] = biological target: Botulinum neurotoxin type A (Clostridium botulinum) (UniProt P0DPI0); experiment: BoNT/A light chain protease inhibitors, biochemical, multiplex microsphere flow cytometry, validation set (AID 588460); conditions: at 10 µM, hits give high values
[3] = biological target: Lethal factor (Bacillus anthracis) (UniProt P15917); experiment: Bacillus anthracis lethal factor inhibition, microsphere flow cytometry protease assay, validation at 10 µM (AID 588461); conditions: multiplex microsphere protease cleavage assay, hits give high values

Measured: inhibition

Sequence of Botulinum neurotoxin type A (Clostridium botulinum) (P0DPI0 whole entry, looked up): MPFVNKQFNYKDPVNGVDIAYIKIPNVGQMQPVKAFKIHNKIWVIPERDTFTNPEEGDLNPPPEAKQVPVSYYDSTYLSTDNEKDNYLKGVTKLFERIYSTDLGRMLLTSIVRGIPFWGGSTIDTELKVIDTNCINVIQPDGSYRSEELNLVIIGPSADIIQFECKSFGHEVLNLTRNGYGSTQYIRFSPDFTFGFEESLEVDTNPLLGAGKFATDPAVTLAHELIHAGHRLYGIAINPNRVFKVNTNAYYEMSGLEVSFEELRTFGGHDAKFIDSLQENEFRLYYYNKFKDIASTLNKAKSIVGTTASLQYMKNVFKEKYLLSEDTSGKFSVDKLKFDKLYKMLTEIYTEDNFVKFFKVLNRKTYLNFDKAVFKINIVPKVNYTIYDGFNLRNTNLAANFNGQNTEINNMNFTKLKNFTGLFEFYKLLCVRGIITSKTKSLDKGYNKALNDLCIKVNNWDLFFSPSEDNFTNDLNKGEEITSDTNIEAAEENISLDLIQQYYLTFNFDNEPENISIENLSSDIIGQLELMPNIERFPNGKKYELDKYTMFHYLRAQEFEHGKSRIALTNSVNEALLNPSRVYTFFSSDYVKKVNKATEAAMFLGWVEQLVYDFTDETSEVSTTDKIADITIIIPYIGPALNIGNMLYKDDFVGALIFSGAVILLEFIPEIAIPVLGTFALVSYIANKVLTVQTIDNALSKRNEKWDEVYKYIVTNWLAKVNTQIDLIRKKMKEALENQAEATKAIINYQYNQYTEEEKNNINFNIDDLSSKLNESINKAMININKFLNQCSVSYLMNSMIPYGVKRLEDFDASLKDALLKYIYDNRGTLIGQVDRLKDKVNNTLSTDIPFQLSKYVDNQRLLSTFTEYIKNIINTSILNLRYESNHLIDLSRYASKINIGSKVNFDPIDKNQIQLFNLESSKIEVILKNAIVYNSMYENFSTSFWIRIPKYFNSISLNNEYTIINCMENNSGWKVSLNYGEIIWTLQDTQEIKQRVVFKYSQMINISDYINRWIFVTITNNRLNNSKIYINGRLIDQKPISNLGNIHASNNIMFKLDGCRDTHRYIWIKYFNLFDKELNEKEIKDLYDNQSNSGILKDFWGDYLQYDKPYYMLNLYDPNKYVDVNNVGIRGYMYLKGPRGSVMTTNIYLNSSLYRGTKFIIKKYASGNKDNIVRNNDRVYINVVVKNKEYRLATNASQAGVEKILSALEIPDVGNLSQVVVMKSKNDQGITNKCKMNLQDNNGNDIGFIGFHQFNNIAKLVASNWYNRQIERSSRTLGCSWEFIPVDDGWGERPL
Sequence of Lethal factor (Bacillus anthracis) (P15917 whole entry, looked up): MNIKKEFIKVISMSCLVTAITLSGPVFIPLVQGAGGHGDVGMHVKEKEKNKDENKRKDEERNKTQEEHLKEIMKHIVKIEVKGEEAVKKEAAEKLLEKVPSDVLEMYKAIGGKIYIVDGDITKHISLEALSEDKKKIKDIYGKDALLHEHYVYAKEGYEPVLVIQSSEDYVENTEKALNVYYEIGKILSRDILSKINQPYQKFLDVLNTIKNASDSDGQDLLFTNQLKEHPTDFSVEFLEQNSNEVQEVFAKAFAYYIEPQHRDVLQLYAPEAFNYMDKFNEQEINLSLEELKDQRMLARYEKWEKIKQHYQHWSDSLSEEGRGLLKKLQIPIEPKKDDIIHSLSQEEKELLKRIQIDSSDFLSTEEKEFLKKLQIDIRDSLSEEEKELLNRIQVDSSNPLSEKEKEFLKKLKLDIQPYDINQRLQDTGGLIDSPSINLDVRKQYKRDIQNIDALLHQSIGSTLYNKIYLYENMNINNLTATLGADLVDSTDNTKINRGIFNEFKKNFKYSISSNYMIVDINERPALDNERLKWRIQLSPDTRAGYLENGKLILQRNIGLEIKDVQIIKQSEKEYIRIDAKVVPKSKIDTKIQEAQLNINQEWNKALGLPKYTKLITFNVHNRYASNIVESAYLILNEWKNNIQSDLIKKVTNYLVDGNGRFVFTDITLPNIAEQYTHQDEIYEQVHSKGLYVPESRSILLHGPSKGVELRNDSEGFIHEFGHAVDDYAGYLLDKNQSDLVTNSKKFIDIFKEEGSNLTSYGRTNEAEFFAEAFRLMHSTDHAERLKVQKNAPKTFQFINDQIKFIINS

CC1(C)Cc2ccccc2-c2nc(-c3ccccc3)oc(=O)c21
inactive: [1] -1.9% | [2] 0% | [3] -0.2%

Nc1nnc(CSCc2ccc(Cl)cc2Cl)s1
inactive: [1] 0.7% | [2] -0.6% | [3] 6.8%

OC(CCN1CCCCC1)(c1ccccc1)C1CCCCC1 (configuration not stated)
inactive: [1] 3.1% | [2] 1% | [3] 1%

COc1ccc(C(C)N2CC34C=CC(O3)C(C(=O)OCC(C)C)C4C2=O)cc1 (configuration not stated)
inactive: [1] -1.9% | [2] -1.2% | [3] 0.2%

COC(=O)c1cc(-c2ccc(OC)c(OC)c2)on1
inactive: [1] 6.2% | [2] 1.7% | [3] 0.1%

CCc1cc(/C(Cc2ccccn2)=N\O)c(O)cc1O
inactive: [1] -2.8% | [2] -2.8% | [3] -5.1%

COc1ccc(C2C3=C(OC(C)=O)c4ccccc4C3=Nc3c2c(=O)n(C)c(=O)n3C)cc1 (configuration not stated)
inactive: [1] 4% | [2] 0.1% | [3] 2.9%

C=C1C2(C(=O)Nc3ccc(SC(F)F)cc3)CCC(C2)C1(C)C (configuration not stated)
inactive: [1] -1.3% | [2] -0.9% | [3] 1.3%

CC1(C)C2CCC1(C)C(OCC[N+](C)(C)CC(=O)OC1CCCCC1)C2 (configuration not stated)
inactive: [1] -1.7% | [2] -2.1% | [3] -1.9%

CN1C(C(=O)Nc2ccccn2)=C(O)c2ccccc2S1(=O)=O
inactive: [1] 1.9% | [2] 1.5% | [3] 10%

Cc1ccc2c(c1)C1(C(=O)N2)N2CCCC2C(C(=O)c2ccc3ccccc3c2)C12C(=O)Nc1ccccc12 (configuration not stated)
inactive: [1] 0% | [2] -1% | [3] -10%

COc1ccc(CCN2CCC(Nc3nc4ccccc4n3Cc3ccc(F)cc3)CC2)cc1
inactive: [1] -1.8% | [2] 0.4% | [3] 1.2%

Clc1ccc(CCNc2ncnc3nc[nH]c23)cc1
inactive: [1] 4.5% | [2] 0.1% | [3] -3.1%

Cn1cc(CN(CCO)Cc2cccs2)c(-c2cccc(Cl)c2)n1
inactive: [1] 1.3% | [2] 1.3% | [3] -1.3%

Oc1ccc(Cl)cc1Cc1cc(Cl)ccc1O
inactive: [1] 10% | [2] 4.5% | [3] 7.7%

CC(NC(=O)c1ccc(OC2CCN(Cc3ccccn3)CC2)cc1)c1ccccc1 (configuration not stated)
inactive: [1] 2.8% | [2] 0.5% | [3] 3.4%

Cc1ccc(Nc2ncccc2C(=O)O)cc1C
inactive: [1] 0.8% | [2] -0.2% | [3] -6.3%

COc1cc(OC)cc(C(C)=O)c1
inactive: [1] -1.9% | [2] -1.3% | [3] -0.1%

CC(O)Cn1cnc2c1c(=O)n(C)c(=O)n2C (configuration not stated)
inactive: [1] -1.4% | [2] -0.5% | [3] -3.2%

Cc1cc(-c2ccccc2)nnc1NCCN1CCOCC1
inactive: [1] -0.7% | [2] -0.4% | [3] -2.3%

COc1ccc(C=NCC2COc3ccccc3O2)cc1OC (configuration not stated)
inactive: [1] -0.8% | [2] -3.3% | [3] -3.2%

C[N+](C)(C)CCOP(=O)([O-])OC[C@H](O)CO
inactive: [1] 1.7% | [2] -0.4% | [3] 3.2%

O=C1c2ccccc2C(=O)N1/N=C/c1ccc(Oc2ccc([N+](=O)[O-])cn2)cc1
inactive: [1] 0.2% | [2] 0.8% | [3] -1.7%

CCc1nc2ccccc2n1Cc1ccc(OC)c(OC)c1
inactive: [1] -1.2% | [2] 0.6% | [3] 0.6%

COc1cccc(OCC(O)CO)c1 (configuration not stated)
inactive: [1] -1.4% | [2] -1.1% | [3] -9.1%

CCCCOc1ccc(CC(=O)NO)cc1
inactive: [1] -1.6% | [2] -0.2% | [3] 0.6%

c1ccc(CN(CC2=NCCN2)c2ccccc2)cc1
inactive: [1] 5.3% and 2.2% | [2] 1.1% and 0.4% | [3] -3.2% and 1.4%

CC(C)C(=O)Nc1ccc2c3c(cccc13)CC2
inactive: [1] 1% | [2] 0.5% | [3] -3%

CC1(C)S[C@@H]2[C@H](NC(=O)C(C(=O)O)c3ccccc3)C(=O)N2[C@H]1C(=O)O (some centres not stated)
inactive: [1] 3.8% | [2] 1.2% | [3] -6.1%
